The entries come from a sample that favours hits as a whole.
miR122 inh: raises miR-122 sensor activity in Huh7 cells. Huh7 psiCHECK-miR122 Renilla luciferase sensor, 48 h. activation, % at 12.5 µM. 340,000 tested, 0.14% active. AID 623901;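 active = mean activation of 30% or more, with every replicate also reaching 30%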;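 note: 0% = median of neutral control wells and 100% = median of positive control wells; higher luciferase signal means stronger suppression of miR-122 activity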
* hit, by the source's call.

SMILES	miR122 inh
C[C@H](CO)N1C[C@H](C)[C@@H](CN(C)Cc2ccc(F)cc2)Oc2cc(C#Cc3ccccn3)ccc2S1(=O)=O	-24
CNC(=O)C[C@H]1CC[C@@H]2[C@H](COc3ccc(NC(=O)c4cccc(OC)c4)cc3C(=O)N2C)O1	83*
COCC#Cc1ccc2c(c1)O[C@H](CN(C)C(C)=O)[C@@H](C)CN([C@H](C)CO)S2(=O)=O	-3
Cc1noc(C)c1NC(=O)N(C)C[C@H]1Oc2ncc(C#CC3CCCCC3)cc2C(=O)N([C@@H](C)CO)C[C@@H]1C	-6
C[C@H]1CN([C@@H](C)CO)C(=O)c2cc(C#CC3CCCC3)cnc2O[C@@H]1CN(C)C(=O)C1CCC1	-4
C[C@H]1CN([C@@H](C)CO)S(=O)(=O)c2ccc(-c3ccccc3)cc2O[C@H]1CN(C)Cc1ccccc1C(=O)O	-2
C[C@@H]1CN([C@@H](C)CO)S(=O)(=O)c2ccc(C3=CCCC3)cc2O[C@@H]1CN(C)C(=O)c1ccc(F)cc1	37*
CC(=O)Nc1ccc(S(=O)(=O)Nc2cccc(-c3nc4ccccc4o3)c2)cc1	-138
CC(C)NC(=O)N(C)C[C@@H]1Oc2cc(-c3ccccc3)ccc2S(=O)(=O)N([C@@H](C)CO)C[C@H]1C	-5
C[C@H](O)C#Cc1ccc2c(c1)O[C@@H](CN(C)Cc1cncnc1)[C@@H](C)CN([C@H](C)CO)S2(=O)=O	4
CCC(=O)Nc1ccc2c(c1)OC[C@@H](C)NC[C@H](C)[C@H](OC)CN(C)C2=O	-1
C[C@@H]1CN([C@H](C)CO)C(=O)c2cc(C#Cc3ccc(F)cc3)cnc2O[C@@H]1CN(C)Cc1ccccn1	-2
O=C(N/N=C/c1sc2ccccc2c1O)c1ccccc1	41*
CCCN1C[C@H](C)[C@H](OC)CN(C)C(=O)c2ccc(NC(=O)COC)cc2OC[C@H]1C	3
CCCNC(=O)N(C)C[C@H]1Oc2cc(-c3ccccc3)ccc2S(=O)(=O)N([C@H](C)CO)C[C@H]1C	1
COCC(=O)N1[C@H](CO)[C@H]2c3ccccc3N(C(=O)C3CC3)C[C@H]21	42*
C/C(=N\NC(=O)C(C)Oc1ccc([N+](=O)[O-])cc1)c1ccccn1 (stereo unspecified)	32*
COCC#Cc1cnc2c(c1)C(=O)N([C@H](C)CO)C[C@H](C)[C@@H](CN(C)C(=O)Nc1ccccc1OC)O2	-55
C[C@@H]1CN([C@@H](C)CO)S(=O)(=O)c2ccc(C#CC3CC3)cc2O[C@@H]1CN(C)C(=O)C1CC1	15
C[C@@H]1CN([C@H](C)CO)S(=O)(=O)c2ccc(C#CC3(O)CCCC3)cc2O[C@H]1CN(C)C(=O)Nc1ccc(F)cc1	-3
Cc1ccc(S(=O)(=O)Nc2ccc3ccccc3c2)cc1	-118
C[C@@H]1CN([C@H](C)CO)C(=O)c2cc(-c3cccc(C#N)c3)cnc2O[C@@H]1CN(C)C(=O)C1CCCCC1	6
C[C@@H]1CN([C@H](C)CO)C(=O)c2cc(/C=C/c3ccccc3)cnc2O[C@@H]1CN(C)C(=O)Cc1ccccn1	3
CO[C@H]1CN(C)C(=O)c2cc(NC(=O)Cc3ccccc3)ccc2OC[C@H](C)N(C)C[C@@H]1C	-2
COC(=O)c1nn(-c2ccccc2)c(Sc2ccc(Cl)cc2)c1/C=N/O	36*
SMILES	miR122 inh
COc1ccccc1S(=O)(=O)N(C)C[C@@H]1Oc2cc(/C=C/c3ccccc3)ccc2S(=O)(=O)N([C@H](C)CO)C[C@H]1C	-4
CNC(=O)C[C@@H]1CC[C@@H]2[C@H](COc3ccc(NC(=O)NC(C)C)cc3C(=O)N2C)O1	53*
CCCC#Cc1ccc2c(c1)O[C@H](CN(C)C(=O)c1ccccn1)[C@@H](C)CN([C@H](C)CO)S2(=O)=O	-128
CCCNC(=O)C[C@H]1CC[C@H]2[C@@H](COc3ccc(NC(=O)c4cc(F)cc(F)c4)cc3C(=O)N2C)O1	53*
C[C@H]1CN([C@@H](C)CO)S(=O)(=O)c2ccc(Br)cc2O[C@@H]1CN(C)C(=O)CC1CC1	-11
C[C@@H]1CN([C@H](C)CO)C(=O)c2cc(-c3ccc(C(=O)N(C)C)cc3)cnc2O[C@H]1CN(C)Cc1ccc(C(=O)O)cc1	0
C[C@@H]1CN([C@H](C)CO)C(=O)c2cc(-c3cccc(F)c3)cnc2O[C@H]1CN(C)Cc1ccncc1	5
COc1cccc(/C=N/Nc2ccc([N+](=O)[O-])cn2)c1O	33*
C[C@H](CO)N1C[C@H](C)[C@H](CN(C)S(=O)(=O)c2ccc(F)cc2)Oc2ncc(/C=C/c3ccccc3)cc2C1=O	7
CN1C(=O)c2cc(NC(=O)Cc3ccccc3)ccc2OC[C@@H]2O[C@H](CC(=O)NCC3CC3)CC[C@@H]21	-233
C[C@H](CO)N1C[C@H](C)[C@@H](CN(C)C(=O)c2ccccn2)Oc2cc(C#CCC3CCCC3)ccc2S1(=O)=O	-46
C/C=C/c1cnc2c(c1)C(=O)N([C@@H](C)CO)C[C@@H](C)[C@@H](CN(C)C(=O)c1cccnc1)O2	1
C[C@@H]1CN([C@H](C)CO)C(=O)c2cc(C3=CCCC3)cnc2O[C@@H]1CN(C)C(=O)C1CCCCC1	11
CO[C@@H]1CN(C)C(=O)c2ccc(NS(=O)(=O)c3cccc(C)c3)cc2OC[C@@H](C)N(C(=O)Cc2cccnc2)C[C@H]1C	-1
CCC(=O)N(C)C[C@H]1Oc2cc(C#Cc3cccnc3)ccc2S(=O)(=O)N([C@@H](C)CO)C[C@H]1C	-16
COc1cccc2c1C(=O)c1c(O)c3c(c(O)c1C2=O)C[C@@](O)(C(=O)CO)C[C@@H]3O[C@H]1C[C@H](N)[C@H](O)[C@H](C)O1	69*
C[C@H](CO)N1C[C@H](C)[C@@H](CN(C)C(=O)Nc2ccc(F)cc2)Oc2ncc(-c3cccnc3)cc2C1=O	0
Cc1sc(NC(=O)c2ccccc2)c(C(c2ccc(Cl)cc2)N2CCN(CCO)CC2)c1C (stereo unspecified)	-95
C[C@@H]1CN([C@H](C)CO)C(=O)c2cc(-c3ccc(F)cc3)cnc2O[C@H]1CN(C)Cc1cccnc1	-2
CCC(=O)Nc1ccc2c(c1)OC[C@@H](C)N(C(=O)c1ccncc1)C[C@H](C)[C@H](OC)CN(C)C2=O	2
C[C@H]1CN([C@@H](C)CO)C(=O)c2cc(C#CC3(O)CCCC3)cnc2O[C@H]1CN(C)S(=O)(=O)c1cccc(F)c1	-4
C[C@@H]1CN([C@@H](C)CO)C(=O)c2cc(-c3ccccc3F)cnc2O[C@@H]1CN(C)C(=O)C1CCCCC1	-11
C[C@H]1CN([C@@H](C)CO)C(=O)c2cc(-c3ccncc3)cnc2O[C@@H]1CN(C)C(=O)C1CCOCC1	-9
C[C@@H]1CN([C@H](C)CO)C(=O)c2cc(-c3cncnc3)cnc2O[C@@H]1CN(C)Cc1cncnc1	-10
C[C@H]1CN([C@@H](C)CO)C(=O)c2cc(C#Cc3cccc(F)c3)cnc2O[C@@H]1CN(C)C(=O)C1CC1	0
SMILES	miR122 inh
C/C=C/c1ccc2c(c1)O[C@@H](CN(C)C(=O)Cc1ccccn1)[C@@H](C)CN([C@@H](C)CO)S2(=O)=O	0
CCNC(=O)C[C@H]1CC[C@@H]2[C@@H](COc3ccc(NC(=O)c4cccc(C(F)(F)F)c4)cc3C(=O)N2C)O1	53*
S=C(NCCc1ccccc1)Nc1ccc(Cl)cc1Cl	-95
O=C(Nc1ccc(S(=O)(=O)NCCc2ccccc2)cc1)c1ccco1	-365
O=C(c1ccccc1)N1C[C@H]2[C@@H](c3ccccc31)[C@@H](CO)N2C(=O)c1cccc(F)c1	-100
Cc1ccc(-n2c(Cc3ccccc3)n[nH]c2=S)cc1	41*
C[C@H](CO)N1C[C@H](C)[C@@H](CN(C)Cc2cccc(F)c2)Oc2ncc(C3=CCCCC3)cc2C1=O	-9

Assay outcomes as filed in PubChem BioAssay.
